Screens as filed in PubChem.
DT40 TDP1 CPT: qHTS for Inhibitors of human tyrosyl-DNA phosphodiesterase 1 (TDP1): qHTS in cells in presence of CPT | AID 686979, 2013 | chicken DT40 Tdp1-/-;hTDP1 cells + 20 nM CPT, ATP luminescence, 48 h | Potency, µM (highest dose often 46.2 µM), for inactives: at the top dose activity change, negative = growth inhibition, most hits filed as inhibitors | 12% of 420,000 active; further: potency means the concentration at half of the fitted maximal effect; on the % scale 0 is the no-effect control and ±100 the full control effect; nearly all actives have a fitted effect of over 55% in size
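Chicken DT40 Tdp1-/- cells stably complemented with human TDP1 were seeded at 400 cells/well in medium containing 20 nM camptothecin, exposed to pin-transferred compounds, and grown at 37 °C for at least 48 hr. Viability was read as ATP luminescence.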
DT40 TDP1 no CPT: qHTS for Inhibitors of human tyrosyl-DNA phosphodiesterase 1 (TDP1): qHTS in cells in absence of CPT. DT40 Tdp1-/- hTDP1 cells, no CPT, ATP luminescence, 48 h. Potency, µM (titrated, usually from 46.2 µM), for the others: at the top dose activity change, negative = growth inhibition, hits mostly inhibitors. 15% of 420,000 active; further: potency means the concentration at half of the fitted maximal effect; on the % scale 0 is the no-effect control and ±100 the full control effect; nearly all actives have a fitted effect of over 55% in size
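Cells were dispensed at 400 per well, compounds added by pin tool, plates incubated ≥48 hr at 37 °C, then CellTiter-Glo added for 30 min at room temperature before luminescence reading. Line: DT40 Tdp1-/- complemented with hTDP1; camptothecin omitted.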
TDP1 inh: qHTS Assay for Inhibitors of Tyrosyl-DNA Phosphodiesterase (TDP1). recombinant TDP1, AlphaScreen DNA substrate cleavage. 0.28% of 350,000 active. Potency, µM (titrated, usually from 130 µM), inactives show top-dose activity change, negative = inhibition, most hits filed as inhibitors. Tyrosyl-DNA phosphodiesterase 1 (Homo sapiens), Q9NUW8; further: potency means the concentration at half of the fitted maximal effect; on the % scale 0 is the no-effect control and ±100 the full control effect; nearly all actives have a fitted effect of over 40% in size
Target sequence (Q9NUW8 whole entry, looked up): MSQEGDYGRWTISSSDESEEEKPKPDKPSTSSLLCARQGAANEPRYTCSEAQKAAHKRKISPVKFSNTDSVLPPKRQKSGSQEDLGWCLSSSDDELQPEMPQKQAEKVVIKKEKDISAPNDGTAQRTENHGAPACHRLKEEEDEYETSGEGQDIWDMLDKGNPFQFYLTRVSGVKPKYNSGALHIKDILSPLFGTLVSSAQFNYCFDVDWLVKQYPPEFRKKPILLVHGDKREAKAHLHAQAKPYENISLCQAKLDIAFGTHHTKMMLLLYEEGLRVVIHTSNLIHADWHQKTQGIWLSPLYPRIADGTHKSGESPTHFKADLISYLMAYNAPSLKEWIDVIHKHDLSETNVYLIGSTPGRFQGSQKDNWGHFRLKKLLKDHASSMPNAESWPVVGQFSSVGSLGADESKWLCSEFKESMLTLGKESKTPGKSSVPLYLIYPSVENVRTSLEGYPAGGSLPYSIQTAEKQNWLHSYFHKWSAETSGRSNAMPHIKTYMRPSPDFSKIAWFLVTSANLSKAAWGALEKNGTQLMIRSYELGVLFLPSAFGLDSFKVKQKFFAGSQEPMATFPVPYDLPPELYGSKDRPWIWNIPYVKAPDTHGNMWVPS
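Enzyme-compound mixtures sat 15 min at room temperature, followed by a 5 min reaction with 15 nM final substrate and 10 min with AlphaScreen beads. Recombinant human Tdp1 was used at 1 nM final.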
uPA generation: qHTS for Inhibitors of Cell Surface uPA Generation. cell surface uPA generation assay, qHTS. Potency, µM (top dose mostly 38.3 µM), without a hit: top-dose activity change, negative = inhibition, hits mostly inhibitors. 0.31% of 330,000 active; active means well fitted inhibition curve with a large enough effect; inconclusive means small, poorly fitted or top-dose-only effect; inactive means no such curve, though single readings can be large or run the other way; tested in mouse RAW 264.7 cells; further: potency means the concentration at half of the fitted maximal effect; on the % scale 0 is the no-effect control and ±100 the full control effect; nearly all actives have a fitted effect of over 55% in size
miR-21 reporter: qHTS Assay for Modulators of miRNAs and/orActivators of miR-21; HeLa miR-21 FLuc reporter, luciferase, 48 h; Potency, µM (highest dose often 38.3 µM), for inactives: at the highest dose activity change, positive = activation, usual class: activators; 340,000 tested, under 10 active; AID 2288, 2010;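 further: % of control where 0% means no effect; miR-21 action dims this reporter so a rising signal means less miR-21 action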
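Compounds were titrated across several concentrations (up to approximately 40 uM) and incubated 48 hours with HeLa miR-21-FLuc reporter cells (miR-21 target sequence downstream of FLuc, endogenous miR-21). Readout was firefly luciferase luminescence after lytic detection reagent.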
* = called active by the depositor. Rows were chosen to be rich in hits. Some 16% of all compounds tested hit in one or more screens of this group. Unless noted, the call rests on the fitted dose curve; in most records, active means well fitted curve in the direction sought with a large enough effect; inconclusive means small, poorly fitted or top-dose-only effect, or another doubt; inactive means no such curve, though single readings can be large; an effect the other way counts as inactive or inconclusive.

Results for CN1CCN(CCNC(=O)c2ccc(CS(=O)c3ccc(Br)cc3)o2)CC1 (centres undefined) ?
DT40 TDP1 CPT: -1.2%; DT40 TDP1 no CPT: 2.5%

How did CN(C)c1ccc(Cc2cc3c(O)ccc(O)c3cc(Cc3ccc(N(C)C)cc3)c2=O)cc1 do in these assays?
DT40 TDP1 CPT: 3.66µM*; DT40 TDP1 no CPT: 4.11µM*; uPA generation: 2.8%

What do the screens show for `COc1ccccc1NC(=O)CN(c1ccc(C(C)C)cc1)S(=O)(=O)c1c(C)noc1C`?
DT40 TDP1 CPT: 18.4µM*; DT40 TDP1 no CPT: 23.1µM*; TDP1 inh: 4.7%; miR-21 reporter: 18.8%

What do the screens show for `Cc1ccc(CN2CCN(/N=C/c3ccc(O)c(O)c3)CC2)cc1`?
DT40 TDP1 CPT: 7.31µM*; DT40 TDP1 no CPT: 4.11µM*; uPA generation: inconclusive; miR-21 reporter: 2.9%

Results for COc1ccc(C2CC(=O)N(C)c3ccccc3S2)cc1OC (centres undefined) ?
DT40 TDP1 CPT: 20.6µM*; DT40 TDP1 no CPT: inconclusive; TDP1 inh: 8.1%; uPA generation: -14.6%; miR-21 reporter: -76.5%

How did NS(=O)(=O)c1ccc(CCNc2ccn3nc(-c4ccc(OCCN5CCOCC5)cc4)cc3n2)cc1 do in these assays?
DT40 TDP1 CPT: 18.4µM*; DT40 TDP1 no CPT: 14.6µM*

How did Cc1[nH]c2ccccc2c1/C=N/Nc1ccccc1[N+](=O)[O-] do in these assays?
DT40 TDP1 CPT: -11.6%; DT40 TDP1 no CPT: inconclusive; TDP1 inh: 10.0%; uPA generation: 9.6%; miR-21 reporter: -43.7%

What do the screens show for `CC1=C(C(=O)N2CCOCC2)C(c2ccsc2)C2=C(CCCC2=O)N1` (centres undefined)?
DT40 TDP1 CPT: -0.4%; DT40 TDP1 no CPT: -9.9%; TDP1 inh: 0.0%; miR-21 reporter: -5.2%

What do the screens show for `O=C(Nc1ccc(Br)cn1)c1ccc(Br)s1`?
DT40 TDP1 CPT: inconclusive; DT40 TDP1 no CPT: 25.9µM*; uPA generation: -10.6%; miR-21 reporter: -6.1%

Results for Cc1cc2c(cc1S(=O)(=O)Nc1ccc(F)cc1)n(C)c(=O)c(=O)n2C ?
DT40 TDP1 CPT: 9.2%; DT40 TDP1 no CPT: -3.8%; uPA generation: 15.9%; miR-21 reporter: 4.0%

What do the screens show for `COc1cc(/C=C2/CC/C(=C/c3ccc(O)c(OC)c3)C2=O)ccc1O`?
DT40 TDP1 CPT: 20.6µM*; DT40 TDP1 no CPT: inconclusive; uPA generation: -13.2%; miR-21 reporter: 21.9%

Results for COc1ccc(CNC(=O)c2cc(=O)[nH]c3ccc(S(=O)(=O)N4CCCC4)cc23)c(OC)c1 ?
DT40 TDP1 CPT: -0.8%; DT40 TDP1 no CPT: -16.0%; TDP1 inh: 5.2%; miR-21 reporter: -1.5%

Results for CCn1nc(NC(=O)c2ccco2)c2cc3ccccc3nc21 ?
DT40 TDP1 CPT: inconclusive; DT40 TDP1 no CPT: inconclusive; TDP1 inh: 6.1%; uPA generation: -4.9%; miR-21 reporter: 7.5%

Results for O=c1cc(-c2ccc(F)cc2)nc(SCc2nc(-c3ccc(Cl)cc3)no2)[nH]1 ?
DT40 TDP1 CPT: -17.2%; DT40 TDP1 no CPT: -22.4%; TDP1 inh: 0.0%; miR-21 reporter: 0.4%

Results for O=C(N/C=N/OCc1ccc(Cl)cc1Cl)NOCc1c(Cl)cccc1Cl ?
DT40 TDP1 CPT: 20.6µM*; DT40 TDP1 no CPT: 23.1µM*; TDP1 inh: -5.1%; uPA generation: 3.2%; miR-21 reporter: -9.8%

What do the screens show for `CCC(CO)Nc1ccn2nc(-c3ccccc3)cc2n1` (centres undefined)?
DT40 TDP1 CPT: -13.2%; DT40 TDP1 no CPT: inconclusive

How did CC(O)(c1ccccc1)C(c1ccccc1)C1CCCCN1 (centres undefined) do in these assays?
DT40 TDP1 CPT: -10.1%; DT40 TDP1 no CPT: 15.4%; TDP1 inh: 1.4%; uPA generation: -4.4%; miR-21 reporter: 0.5%

What do the screens show for `CCOC(=O)Cn1c(C)cc(COC)c(C#N)c1=O`?
DT40 TDP1 CPT: -2.4%; DT40 TDP1 no CPT: 5.17µM*; TDP1 inh: 0.0%; uPA generation: -2.7%; miR-21 reporter: -4.2%

How did CC1(C(=O)NS(=O)(=O)C2CC2)CCN(C(=O)c2ccccc2OC(F)(F)F)C1 (centres undefined) do in these assays?
DT40 TDP1 CPT: -3.5%; DT40 TDP1 no CPT: 0.1%

How did CCN1c2ccccc2-c2nc(SCC(=O)Nc3cccc(C)c3C)ncc2S1(=O)=O do in these assays?
DT40 TDP1 CPT: inconclusive; DT40 TDP1 no CPT: 20.6µM*; TDP1 inh: -5.3%; miR-21 reporter: 13.4%

What do the screens show for `COc1cc(C(CC(=O)N2CCCC2)c2c(OC)cc(OC)c3ccc(=O)oc23)cc(OC)c1OC` (centres undefined)?
DT40 TDP1 CPT: -13.7%; DT40 TDP1 no CPT: -24.8%; uPA generation: 11.8%; miR-21 reporter: 3.1%

Results for CCCC1NC(=O)c2cc3ccccc3cc2-n2c1nc1ccc(F)cc1c2=O (centres undefined) ?
DT40 TDP1 CPT: inconclusive; DT40 TDP1 no CPT: 20.6µM*

What do the screens show for `O=S(=O)(Nc1ccc(-c2ccc(N3CCCCCC3)nn2)cc1)c1cccc(C(F)(F)F)c1`?
DT40 TDP1 CPT: 14.6µM*; DT40 TDP1 no CPT: inconclusive; TDP1 inh: 4.1%; miR-21 reporter: -0.4%

What do the screens show for `O=C(NCc1ccccc1F)c1ccc(CSc2nc3cccnc3n2Cc2ccccc2)cc1`?
DT40 TDP1 CPT: -1.6%; DT40 TDP1 no CPT: -8.4%; TDP1 inh: 1.2%; miR-21 reporter: 8.0%

What do the screens show for `CCN1CCN(CC(=O)Nc2cc(S(=O)(=O)N3CCCCC3)ccc2Cl)CC1`?
DT40 TDP1 CPT: -24.9%; DT40 TDP1 no CPT: -9.9%; TDP1 inh: -0.3%; uPA generation: 0.9%

What do the screens show for `COc1cc(CNc2ncnc3c2ncn3[C@H]2CN(Cc3ccncc3)C[C@@H](CO)O2)cc(OC)c1OC`?
DT40 TDP1 CPT: 13µM*; DT40 TDP1 no CPT: 13µM*

How did Cc1cc(C)c2c(C)c(C(=O)NCc3ccncc3)oc2c1 do in these assays?
DT40 TDP1 CPT: -29.5%; DT40 TDP1 no CPT: -18.3%; TDP1 inh: 2.4%; uPA generation: 1.9%; miR-21 reporter: -7.0%
